Results as given in PubChem BioAssay AID504332 (National Center for Advancing Translational Sciences (NCATS), 2011).
Among all 350,000 compounds or so, about 31,000 (8.9%) were called active. Roughly 15% stayed inconclusive and do not appear here. Calls follow the shape of the dose curve; as a rule, active = well fitted inhibition curve with a large enough effect; inconclusive = small, poorly fitted or top-dose-only effect; inactive = no such curve, though single readings can be large or run the other way. This excerpt belongs to a sample that is enriched for actives.

Each compound was assayed against Histone-lysine N-methyltransferase EHMT2 (Homo sapiens) (UniProt Q96KQ7) (assay: qHTS Assay for Inhibitors of Histone Lysine Methyltransferase G9a). Details: G9a H3K9 monomethylation, AlphaScreen, 2 h; series mostly up to 59 µM; activity, negative = inhibition: at the top concentration.
How it was run: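 G9a (20 nM) was preincubated 15 min with compound, then reacted 2 h at room temperature with 500 nM biotin-H3K9 peptide and 20 µM SAM. Monomethyl-H3K9 detected by AlphaScreen using anti-H3K9me1 antibody.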
% is scaled to controls: 0 for no effect and ±100 for the full control effect; potency is read from the fitted curve at half-maximal effect.
Also: nearly all actives have a fitted effect of over 75% in size.

Histone-lysine N-methyltransferase EHMT2 (Homo sapiens), sequence (Q96KQ7 913-1193 limits assumed): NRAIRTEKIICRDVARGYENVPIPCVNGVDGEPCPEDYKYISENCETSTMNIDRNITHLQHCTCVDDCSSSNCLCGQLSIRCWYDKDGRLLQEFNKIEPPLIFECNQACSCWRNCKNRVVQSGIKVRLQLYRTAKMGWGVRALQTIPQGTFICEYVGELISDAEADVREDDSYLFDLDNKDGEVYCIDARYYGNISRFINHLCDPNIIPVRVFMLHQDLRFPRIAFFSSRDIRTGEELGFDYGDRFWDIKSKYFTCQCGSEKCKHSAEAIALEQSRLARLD

Row | Compound | activity, negative = inhibition | Potency
1 | COC(=O)c1c(NC(=O)CCCC(=O)O)sc2c1CCCCC2 | 23% [at 12.7 µM] (inactive) | 
2 | COc1ccccc1CNC(=O)C1CCN(S(=O)(=O)c2ccc3c(c2)CC(C)N3C(=O)C2CC2)CC1 (centres undefined) | 0.85% [at 102 µM] (inactive) | 
3 | Cn1c(-c2ccc(C(F)(F)F)cc2)cc2onc(-c3ccccc3)c2c1=O | -9.13% [at 2.33 µM] (inactive) | 
4 | Cc1ccc(/C=C/C(=O)OCC(=O)NCc2ccc(Cl)cc2)o1 | -2.38% [at 2.33 µM] (inactive) | 
5 | CCN(Cc1ccccc1)C(=O)Cc1ccc(OC)c(S(=O)(=O)N2CCOCC2)c1 | -30.1% [at 102 µM] (inactive) | 
6 | O=C(NCC(=O)N1CCCCCCC1)c1ccccc1Cl | 8.52% [at 12.7 µM] (inactive) | 
7 | CCOc1ccc(C(=O)Nc2ccc3nc4c(c(Nc5ccccc5OC)c3c2)CCCC4)cc1 | -44% (inactive) | 
8 | O=C(CN1CCN(C/C=C/c2ccccc2)CC1)Nc1ccc(F)cc1F | -7.31% [at 102 µM] (inactive) | 
9 | COc1ccc(NC(=O)CCC(=O)Nc2nnc(C3CCCCC3)s2)cc1 | -0.257% [at 102 µM] (inactive) | 
10 | Cc1ccc(C)c(NC(=O)C2CCCN(S(=O)(=O)c3cn(C)cn3)C2)c1 (centres undefined) | 15.1% (inactive) | 
11 | O=S(=O)(NCCS(=O)(=O)N1CCN(c2ccccc2)CC1)c1ccc(F)cc1 | -3.65% [at 102 µM] (inactive) | 
12 | COc1cccc(Cn2c(SCc3ccc(C(=O)N4CCC(C)CC4)cc3)nc3ccncc32)c1 |  | 1.78 µM (active)
13 | CCC(c1nnnn1C1CCCC1)N1CCN(C(=O)c2ccco2)CC1 (centres undefined) |  | 17.8 µM (active)
14 | Cc1ccc(CN(C)CC(=O)Nc2cccc([N+](=O)[O-])c2)o1 | -40.5% [at 102 µM] (inactive) | 
15 | COc1cc(NC(=O)c2cccnc2SC)cc(OC)c1 | 1.95% [at 102 µM] (inactive) | 
16 | CN(C)c1ccc(C(CNC(=O)c2ccc(F)cc2)c2c[nH]c3ccccc23)cc1 (centres undefined) |  | 10 µM (active)
17 | COc1ccc(NC(=O)CSc2nc3ncccc3[nH]2)c(OC)c1 | 5.44% (inactive) | 
18 | C#CCOCCOCCOCCNc1nc(N2CCN(C(=O)CCCCCCCCCCNC(=O)[C@H]([C@@H](C)CC)n3cc(CCCCN=C(N)N)nn3)CC2)nc(N2CCN(C(=O)CCCCCCCCCCNC(=O)[C@H](CO)n3cc(CCCSC)nn3)CC2)n1 | 10.6% [at 2.33 µM] (inactive) | 
19 | O=C(CSc1cn(CC(=O)N2CCOCC2)c2ccccc12)Nc1ccccc1 | 2.17% (inactive) | 
20 | O=C(NC(c1ccccc1)c1ccccc1)N1CCN(CCO)CC1 | -4.95% (inactive) | 
21 | CCN(CC)c1ccc(NC(=O)CN2C(=O)NC3(CCc4ccccc43)C2=O)cc1 (centres undefined) | 79.1% [at 12.7 µM] (inactive) | 
22 | COc1cccc(NC(=O)CN2CCN(c3nc(-c4cccc(OC)c4)cs3)CC2)c1 |  | 10 µM (active)
23 | Cc1c(CCNC(=O)c2ccc(C(F)(F)F)cc2)sc2nc(-c3ccc(F)cc3)nn12 | -4.14% (inactive) | 
24 | CCCCOc1ccc(C(=O)N2CC(=O)Nc3ccc(Br)cc3C2c2ccc(F)cc2)cc1 (centres undefined) | -34.7% (inactive) | 
